Screening data (PubChem)
PLK1 PBD inh = inhibitors of human PLK1 polo-box domain binding. Plk1 PBD binding of FITC phosphopeptide, fluorescence polarization. Potency, µM, inactives show max response, negative = inhibition, most hits filed as inhibitors. actives 2.8% (n = 360,000); also: potency is read from the fitted curve at half-maximal effect; series mostly up to about 57 µM; % is scaled to controls: 0 for no effect and ±100 for the full control effect; nearly all actives have a fitted effect of over 65% in size
G9a block = G9a (human) methyltransferase inhibition; Q96KQ7; actives 8.8% (n = 350,000); AID 504332; G9a H3K9 monomethylation, AlphaScreen, 2 h; Potency, µM (titrated, usually from 102 µM), without a hit: at the top dose activity, negative = inhibition, most hits filed as inhibitors; also: potency is read from the fitted curve at half-maximal effect; % is scaled to controls: 0 for no effect and ±100 for the full control effect; nearly all actives have a fitted effect of over 75% in size
Target sequence (Q96KQ7 913-1193 limits assumed): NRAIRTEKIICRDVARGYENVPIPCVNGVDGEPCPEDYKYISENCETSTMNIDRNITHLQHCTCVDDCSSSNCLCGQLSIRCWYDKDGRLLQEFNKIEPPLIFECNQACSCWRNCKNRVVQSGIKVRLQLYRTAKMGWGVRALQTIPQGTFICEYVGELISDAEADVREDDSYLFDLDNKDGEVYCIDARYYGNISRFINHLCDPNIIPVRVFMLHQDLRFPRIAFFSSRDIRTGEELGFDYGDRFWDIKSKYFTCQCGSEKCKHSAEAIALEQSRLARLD
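Chemiluminescent proximity detection of H3K9 monomethylation, read after 10 min bead incubation in the dark. Reaction: 20 nM G9a, 500 nM biotin-H3K9 peptide, 20 uM SAM cofactor, 2 h, room temperature, following 15 min enzyme-compound preincubation.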
JMJD2A Tudor inh = inhibitors of human JMJD2A Tudor domain; AID 504339; Potency, µM (series often up to 114 µM), without a hit: top-dose activity change, negative = inhibition, actives largely listed as inhibitors; AlphaScreen JMJD2A-Tudor / H3K4me3 peptide binding; actives 4.4% (n = 390,000); O75164; also: potency is read from the fitted curve at half-maximal effect; % is scaled to controls: 0 for no effect and ±100 for the full control effect; nearly all actives have a fitted effect of over 50% in size
HP1b binding inh = blocks HP1-beta chromodomain binding to methylated histone tails | P83916 | AlphaScreen HP1-beta / biotin-H3K9me3 peptide binding | Potency, µM (doses to about 114 µM), inactives show at the highest dose activity change, negative = inhibition, actives largely listed as inhibitors | actives 0.56% (n = 390,000); also: potency is read from the fitted curve at half-maximal effect; nearly all actives have a fitted effect of over 70% in size
Target sequence (P83916 whole entry, looked up): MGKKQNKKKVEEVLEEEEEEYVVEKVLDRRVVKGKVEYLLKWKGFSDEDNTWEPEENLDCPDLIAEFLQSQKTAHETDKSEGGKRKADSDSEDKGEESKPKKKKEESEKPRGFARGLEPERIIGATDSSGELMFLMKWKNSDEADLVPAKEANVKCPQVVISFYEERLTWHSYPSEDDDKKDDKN
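HP1-beta protein (50 nM final) preincubated 30 min at room temperature with biotinylated H3(1-18)K9me3 peptide (50 nM) in PBS pH 7.4, 0.01% Tween-20, then compound added for 30 min. AlphaScreen streptavidin donor/nickel chelate acceptor beads (10 ug/mL final), 30 min dark, luminescence read.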
BAZ2B block = BAZ2B (human) inhibition. Q9UIF8. AlphaScreen BAZ2B-H3K14Ac peptide displacement. Potency, µM (highest dose often 114 µM), inactives show top-dose activity change, negative = inhibition, most hits filed as inhibitors. actives 4.4% (n = 360,000); also: potency is read from the fitted curve at half-maximal effect; % is scaled to controls: 0 for no effect and ±100 for the full control effect; nearly all actives have a fitted effect of over 60% in size
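AlphaScreen displacement of biotin-H3(5-23)K14Ac peptide (50 nM final) from BAZ2B (50 nM final) in PBS pH 7.4, 0.01% Tween-20; complex preformed 30 min RT, then compounds (top 110 uM) 30 min RT, beads 20 min dark.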
PI5P4K alpha inh = PI5P4K alpha (human) kinase inhibition. PI5P4Kalpha enzyme, ADP-Glo luminescence, 60 min; hits give low values. P48426. actives 1.2% (n = 330,000). max response, %; active = max response of -50% or lower; inconclusive = between -30% and -50%; inactive = -30% or higher; also: value at the top dose of about 77 µM; % is scaled to controls: 0 for no effect and ±100 for the full control effect
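Quantitative HTS of the MLSMR library against PI5P4Kalpha with substrate. ATP added last at 5 microM final; room temperature, 60 minutes. Remaining ATP depleted, ADP converted and read as luminescence.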
* hit, by the source's call; ! = not confirmed by another sample; [ ] = remark or other dose. This is a sample that favours compounds with a hit; in the whole collection about 12% have one here. Unless noted, calls follow the shape of the dose curve; as a rule, active = well fitted curve in the direction sought with a large enough effect; inconclusive = small, poorly fitted or top-dose-only effect, or another doubt; inactive = no such curve, though single readings can be large; an effect the other way counts as inactive or inconclusive.

CCOC(=O)c1ccc(NC(=O)c2c(NCc3sccc3C)sc3c2CCC(C)C3)cc1 (configuration not stated) was read as G9a block inconclusive, JMJD2A Tudor inh -33%, HP1b binding inh 30% and BAZ2B block -15%.
For Cc1ccc2c(c1)c1n[nH]c(=S)nc1n2CCc1ccccc1 the results were PLK1 PBD inh inconclusive, G9a block 1%, JMJD2A Tudor inh -20%, HP1b binding inh 18%, BAZ2B block -1% and PI5P4K alpha inh -5.
For COc1ccc(C(=O)NNC(=S)NC(=O)c2ccc(Br)o2)cc1OC the results were PLK1 PBD inh -6%, G9a block -45%, JMJD2A Tudor inh -21%, HP1b binding inh 5%, BAZ2B block -4% and PI5P4K alpha inh -17.
`O=C(O)c1ccccc1C(=O)Nc1nccs1` gave PLK1 PBD inh -4%, G9a block 0%[0.0925 µM], JMJD2A Tudor inh -22%, HP1b binding inh 1%, BAZ2B block 14% and PI5P4K alpha inh 5.
COc1ccc2[nH]c(C)c(CCNC(=S)Nc3ccc(C)cc3)c2c1 was read as PLK1 PBD inh -15%, G9a block inconclusive, JMJD2A Tudor inh 50µM*, HP1b binding inh -23% and PI5P4K alpha inh -1.
CSc1ccccc1C(=O)OCC(=O)N1CCCCCC1 was read as PLK1 PBD inh 3%, JMJD2A Tudor inh -8%, HP1b binding inh 6% and PI5P4K alpha inh 0.
`CCc1c(C)sc(NC(=O)c2cc(-c3ccc(OC)cc3)on2)c1C#N` gave G9a block 10µM*, JMJD2A Tudor inh 2%, HP1b binding inh 9% and BAZ2B block -3%.
For O=C(CCCn1c(=O)c2ccccc2n(Cc2cccc(Cl)c2)c1=O)NCCc1ccc(Cl)cc1 the results were G9a block -4%[59 µM], JMJD2A Tudor inh -13%, HP1b binding inh 26% and BAZ2B block 2%.
Screening CCOC(=O)CC1=NN(c2ccccc2)C(=O)/C1=C\c1ccc(OC)cc1OC returned PLK1 PBD inh 2.7µM*, G9a block 10µM*, JMJD2A Tudor inh 14µM*, HP1b binding inh 16µM*, BAZ2B block 11µM* and PI5P4K alpha inh -4.
C=CCNc1nc2cc(-c3cccc(Cl)c3)sc2c(=O)n1C was read as PLK1 PBD inh -4% and PI5P4K alpha inh 9.
Cc1ccc(C)c(NC(=O)Nc2nnc(N(CC(C)C)CC(C)C)s2)c1 was read as G9a block -32%[59 µM], JMJD2A Tudor inh -10%, HP1b binding inh 39% and BAZ2B block -15%.
Screening CC(=O)c1ccc(OCc2cn(CC(=O)c3ccc(O)cc3)nn2)cc1 returned PLK1 PBD inh -8%, JMJD2A Tudor inh inconclusive, HP1b binding inh 25% and PI5P4K alpha inh -2.
CCCCn1c(N)c(N(CCC(C)C)C(=O)CC2CCCC2)c(=O)[nH]c1=O was read as PLK1 PBD inh -2%, G9a block -34%, JMJD2A Tudor inh -18%, HP1b binding inh 16%, BAZ2B block -4% and PI5P4K alpha inh -3.
CCOc1ccc(C(=O)N(Cc2nc(-c3cccc(C)c3)no2)C(C)C)cc1 was read as G9a block 55%[59 µM], JMJD2A Tudor inh 3%, HP1b binding inh 90% and BAZ2B block 75%.
CC(Oc1ccc(C(=O)c2ccc(F)cc2)cc1)C(=O)N1CCOCC1 (configuration not stated) was read as PLK1 PBD inh -7%, G9a block -12%, JMJD2A Tudor inh 2%, HP1b binding inh 26%, BAZ2B block -11% and PI5P4K alpha inh -5.
`CN(C)c1ccc(C(=S)NCc2ccco2)cc1` gave PLK1 PBD inh 19µM*, G9a block inconclusive, JMJD2A Tudor inh inconclusive, HP1b binding inh inconclusive, BAZ2B block inconclusive and PI5P4K alpha inh -26.
`COC(=O)C[C@@H]1CC[C@@H](NS(=O)(=O)c2ccccc2OC)[C@@H](CO)O1` gave PLK1 PBD inh -8% and PI5P4K alpha inh -3.
For C=C1CN(CC(=O)OC)S(=O)(=O)c2ccccc21 the results were PLK1 PBD inh -21%, G9a block -11%[59 µM], JMJD2A Tudor inh 89µM*!, HP1b binding inh -17%, BAZ2B block -7% and PI5P4K alpha inh 0.
Screening CCCCc1nc2ccccc2c(NC(=O)CN(CC)CC)c1CCC returned PLK1 PBD inh -6%, G9a block 32µM*, JMJD2A Tudor inh 28µM*, HP1b binding inh inconclusive, BAZ2B block 56µM* and PI5P4K alpha inh -4.
Screening O=C(CNc1ccc2ccccc2c1)N/N=C/C=C/c1cccc([N+](=O)[O-])c1 returned PLK1 PBD inh -4%, G9a block 3.2µM*, JMJD2A Tudor inh inconclusive, HP1b binding inh 16%, BAZ2B block 89µM* and PI5P4K alpha inh 2.
Screening COc1ccc(C)cc1Nc1n[n+](C)c(-c2ccc(C(=O)O)cc2)s1 returned G9a block inconclusive and BAZ2B block -23%.
Cc1ccc(-c2n[nH]c(=S)n2/N=C/c2cccs2)cc1 was read as PLK1 PBD inh -18%, G9a block 1µM*, JMJD2A Tudor inh 28µM*, HP1b binding inh 1%, BAZ2B block -3% and PI5P4K alpha inh -7.
Screening Oc1ccc(-c2n[nH]c(=S)n2Cc2ccco2)cc1 returned PLK1 PBD inh -14%, G9a block 2.8µM*, JMJD2A Tudor inh 3.5µM*, HP1b binding inh -9% and BAZ2B block -29%.
`CN(CC(=O)Nc1ccc2c(c1)CCC2)CC(=O)Nc1ccccc1Br` gave PLK1 PBD inh 6.7µM*, G9a block 7%, JMJD2A Tudor inh 14µM*, HP1b binding inh 21%, BAZ2B block 12% and PI5P4K alpha inh -28.
Cc1cccc(-n2c(SCC(=O)N3CC(=O)Nc4ccccc43)nc3ccccc3c2=O)c1C was read as PLK1 PBD inh -4%, G9a block 45µM*, JMJD2A Tudor inh -24%, HP1b binding inh 18%, BAZ2B block 1% and PI5P4K alpha inh 0.
`COc1cccc(/C=N/n2c(-c3cc(C)[nH]n3)n[nH]c2=S)c1OC` gave PLK1 PBD inh -10%, JMJD2A Tudor inh 1.8µM*, HP1b binding inh 4%, BAZ2B block -36% and PI5P4K alpha inh -12.
Screening Fc1ccc(/C=N/N2CCN(Cc3ccccc3)CC2)cc1 returned PLK1 PBD inh 3%, G9a block 79µM*, JMJD2A Tudor inh inconclusive, HP1b binding inh inconclusive, BAZ2B block 45µM* and PI5P4K alpha inh 11.
For Cc1ccccc1NC(=O)Cc1nnc(SCC(=O)NC2CCCCC2)n1C the results were PLK1 PBD inh -14%, G9a block inconclusive, JMJD2A Tudor inh -13%, HP1b binding inh -6%, BAZ2B block 7% and PI5P4K alpha inh 5.
